This is one part of a sample in which hits are shown more often than they occur.
Mm-Cpn inhibitor: Inhibitors of TCP-1 ring complex (TRiC) of Methanococcus maripaludis (MmCpn): qHTS. Chaperonin Mm-Cpn (Methanococcus maripaludis). purified Mm-Cpn ATPase, ADP Transcreener TR-FRET. Potency, µM (doses to about 76.9 µM), for the others: at the highest dose activity, negative = inhibition, hits mostly inhibitors. actives 0.031% (n = 330,000). AID 504842, 2011; further: on the % scale 0 is the no-effect control and ±100 the full control effect; nearly all actives have a fitted effect of over 80% in size
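Quantitative HTS used 25 nM Mm-CPN and 10 uM ATP in magnesium/KCl Tris buffer, pH 7.4, with 1 mM DTT. Hydrolysis ran 30 min at 37°C; ADP was read by HTRF.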
Eya2 phos inh: qHTS Assay for Inhibitors of the Phosphatase Activity of Eya2. Protein phosphatase EYA2 (Homo sapiens), O00167. recombinant Eya2, OMFP fluorescence dephosphorylation (OMFP is methylfluorescein phosphate). Potency, µM (top dose mostly 76.9 µM), for inactives: at the highest dose activity, negative = inhibition, actives largely listed as inhibitors. actives 0.006% (n = 330,000); further: on the % scale 0 is the no-effect control and ±100 the full control effect
Target sequence (O00167 whole entry, looked up): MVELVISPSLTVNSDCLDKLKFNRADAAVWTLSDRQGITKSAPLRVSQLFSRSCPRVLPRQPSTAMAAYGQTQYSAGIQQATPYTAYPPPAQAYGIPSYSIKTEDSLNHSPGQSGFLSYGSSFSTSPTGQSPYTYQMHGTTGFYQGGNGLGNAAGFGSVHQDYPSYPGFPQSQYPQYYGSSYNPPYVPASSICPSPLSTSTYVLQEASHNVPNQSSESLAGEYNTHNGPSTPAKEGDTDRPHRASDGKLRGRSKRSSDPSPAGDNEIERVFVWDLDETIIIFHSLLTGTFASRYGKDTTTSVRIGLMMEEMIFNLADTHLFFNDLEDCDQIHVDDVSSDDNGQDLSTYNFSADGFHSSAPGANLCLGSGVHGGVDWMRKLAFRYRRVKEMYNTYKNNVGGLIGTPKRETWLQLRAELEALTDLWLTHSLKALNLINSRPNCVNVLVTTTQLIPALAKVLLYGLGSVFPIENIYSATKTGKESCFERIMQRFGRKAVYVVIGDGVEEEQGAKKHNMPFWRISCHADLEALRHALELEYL
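Eya2 (0.2 uM) preincubated 10 min at ambient with compound, then OMFP substrate added at 50 uM; 10 min reaction in 50 mM HEPES pH 7.5, 50 mM NaCl, 5 uM MgCl2, 0.05% BSA, 1 mM DTT. Fluorescence read at Ex 485/Em 525 nm.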
ClpP mod: qHTS Assay for Activators of ClpP; ATP-dependent Clp protease proteolytic subunit (Bacillus subtilis (strain 168)), P80244; purified B. subtilis ClpP, FRET peptide cleavage, 20 min; Potency, µM (doses to about 57.5 µM), for the others: at the top dose activity change, negative = active; actives 1.9% (n = 340,000); active means well fitted falling curve with a large enough effect; inconclusive means small, poorly fitted or top-dose-only effect; inactive means no such curve, though single readings can be large or run the other way; further: the source files actives as falling curves though it sought activators and does not explain the sign; nearly all actives have a fitted effect of over 65% in size
Target sequence (P80244 whole entry, looked up): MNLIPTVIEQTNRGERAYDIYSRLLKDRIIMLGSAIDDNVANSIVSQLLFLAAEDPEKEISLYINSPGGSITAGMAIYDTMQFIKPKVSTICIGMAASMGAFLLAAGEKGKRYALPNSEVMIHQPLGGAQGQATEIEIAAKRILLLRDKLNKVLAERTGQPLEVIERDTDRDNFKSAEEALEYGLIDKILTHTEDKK
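Purified B. subtilis ClpP, 10 microg/mL final in Tris/HCl pH8 with KCl, BSA, glycerol and Tween-20, cleaved an Abz/nitrotyrosine-quenched decapeptide. Fluorescence (ex 320, em 430) was read at 0 and 20 min at room temperature. Delta was normalized to 5.8 microM ADEP and DMSO/no-enzyme controls.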
USP2a inh: qHTS Assay for Inhibitors of Ubiquitin-specific Protease USP2a Using CHOP2 as the Reporter | Ubiquitin carboxyl-terminal hydrolase 2 (Homo sapiens), O75604 | USP2 core, Ub-CHOP2 coupled fluorogenic reporter, 485/531 | Potency, µM (top dose mostly 38.3 µM), for the others: at the highest dose activity change, negative = inhibition, usual class: inhibitors | actives 0.01% (n = 330,000);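 further: plate controls were DMSO wells for no effect and full inhibition by NEM control for full effect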
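USP2 core (10nM final) preincubated 30min RT with compound in 20mM Tris-HCl pH 8.0, 2mM CaCl2, 2mM beta-mercaptoethanol, 0.05% CHAPS; 25nM Ub-CHOP2 plus 25nM reporter substrate added, fluorescence (Ex485/Em531) read after 60min.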
p53 reactivation: qHTS assay for re-activators of p53 using a Luc reporter; H1299 p53-A138V BP100-luciferase reporter, luminescence, 24 h; Potency, µM (top dose mostly 92.2 µM), without a hit: at the highest dose activity change, positive = activation, actives largely listed as activators; actives 0.063% (n = 320,000); further: % of control where 0% means no effect; nearly all actives have a fitted effect of over 45% in size
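p53-null H1299 cells stably carrying temperature-sensitive p53-A138V and a BP100-luciferase reporter were pinned with compounds (4-point, 1:5 series) and held 24 hrs at 37 deg C. Luminescence was read 10 min after detection reagent.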
Integrin act MD: qHTS for Activators of Integrin-Mediated Alleviation for Muscular Dystrophy | alpha7betagal myoblasts, beta-gal FDG fluorescence, 48 h | Potency, µM (top dose mostly 38.3 µM), inactives show at the top dose activation, usual class: activators | actives 0.064% (n = 350,000) | AID 624291, 2012;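 further: 100% = response of the positive control SU9516; nearly all actives have a fitted effect of over 60% in size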
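alpha7betagal+/- myoblasts (passage 13, 250/well) treated 48 h at 37C with compounds at 1:260 dilution of DMSO stock. Lysed, then beta-galactosidase activity read as FDG fluorescence (ex 480/em 540) after 30 min, with pre-read for autofluorescence.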
* = called active by the depositor. Unless noted, the call rests on the fitted dose curve; in most records, active means well fitted curve in the direction sought with a large enough effect; inconclusive means small, poorly fitted or top-dose-only effect, or another doubt; inactive means no such curve, though single readings can be large; an effect the other way counts as inactive or inconclusive. Potency means the concentration at half of the fitted maximal effect.

`O=C(CC1(O)C(=O)N(Cc2ccc3c(c2)OCO3)c2ccccc21)c1ccccc1` (centres undefined) gave Mm-Cpn inhibitor 0.9%, Eya2 phos inh 6.8%, ClpP mod -0.8%, USP2a inh 1.0%, p53 reactivation 2.5% and Integrin act MD -27.1%.
Screening N#CN=c1snc(-c2ccccc2Cl)n1-c1ccccc1Cl returned ClpP mod -1.8%.
For Cc1cc(=O)n(C(C)Cc2ccccc2)n1C(C)Cc1ccccc1 (centres undefined) the results were ClpP mod 31.6µM* and Integrin act MD 32.7%.
For Cc1ccc(CNC(=O)c2ccc3c(c2)NC(=O)C(CS(=O)(=O)Cc2ccc(F)cc2)N3)cc1 (centres undefined) the results were ClpP mod -9.1%.
`COc1cccc(OC)c1OCCNC(C)(C)C` gave Mm-Cpn inhibitor 0.7%, Eya2 phos inh 11.7%, ClpP mod 31.6µM*, USP2a inh -1.3%, p53 reactivation 3.2% and Integrin act MD 13.6%.
`Cc1cc(C)nc(N2CCC(C(=O)NCc3ccco3)CC2)n1` gave Mm-Cpn inhibitor -1.1%, Eya2 phos inh 12.2%, ClpP mod 15.8µM*, USP2a inh 1.3%, p53 reactivation -9.7% and Integrin act MD 1.1%.
`COC(=O)CN(C(=O)CSc1nnc(-c2cccc(OC)c2)o1)c1ccc(OC)cc1` gave Mm-Cpn inhibitor -0.5%, Eya2 phos inh -6.9%, ClpP mod 15.8µM*, USP2a inh -5.6%, p53 reactivation 1.1% and Integrin act MD 15.4%.
O=C(Nc1ccc2oc(-c3cccnc3)nc2c1)c1ccc(-c2ccccc2)o1 was read as ClpP mod 4.2%.
CCN(CC)CCNc1nc(-c2ccco2)c2c(c1C#N)CC(C)(C)OC2 was read as Mm-Cpn inhibitor 1.6%, Eya2 phos inh 0.1%, ClpP mod inconclusive, USP2a inh 1.4%, p53 reactivation -1.1% and Integrin act MD -21.8%.
Screening COc1cc(OC)c(Nc2nc3ccccc3nc2-n2nc(C)cc2C)cc1Cl returned ClpP mod 2.7%.
Screening Cc1ccc2oc(-c3cc(NC(=O)c4ccco4)ccc3Cl)nc2c1 returned ClpP mod -24.3%.
For COc1cc2[nH]c(=O)n(Cc3ccc(C(=O)N4CCC(N5CCCCC5)CC4)cc3)c(=O)c2cc1OC the results were Mm-Cpn inhibitor -1.6%, Eya2 phos inh -4.7%, ClpP mod 5.0%, USP2a inh -2.7%, p53 reactivation 10.3% and Integrin act MD -0.8%.
Screening C[C@H](NC(=O)/C(C#N)=C/c1ccc(O)c(O)c1)c1ccccc1 returned Eya2 phos inh 9.5%.
Screening COc1ccccc1NC(=O)COc1ccc(Br)cc1CO returned Mm-Cpn inhibitor 1.9%, Eya2 phos inh 22.5%, ClpP mod 1.4%, USP2a inh 6.8%, p53 reactivation 2.3% and Integrin act MD 0.4%.
Cc1ccc(CNc2ncnc3c2c(-c2ccccc2)cn3-c2ccccc2)cc1 was read as ClpP mod 28.2µM*.
Screening CC(=O)c1ccc(NC(=O)c2cc(C3CC3)nc3c2c(C)nn3-c2ccc(C)cc2)cc1 returned ClpP mod -4.2%.
`CC1(C)Cc2c(C#N)c(NCCc3ccccc3)nc(-c3ccco3)c2CO1` gave Mm-Cpn inhibitor 0.9%, Eya2 phos inh -3.5%, ClpP mod 28.2µM*, USP2a inh 0.8%, p53 reactivation -0.1% and Integrin act MD -16.8%.
For CCN(CC)c1nn2c(=O)c(C(=O)NCCc3ccc(C)cc3)cnc2s1 the results were ClpP mod 15.8µM*.
COc1ccc(CCN2C(=O)C3C4C=CC(C3C2=O)C2C(=O)N(CCc3ccc(OC)c(OC)c3)C(=O)C42)cc1OC (centres undefined) was read as Mm-Cpn inhibitor 1.1%, Eya2 phos inh -18.6%, ClpP mod 1.78µM*, USP2a inh 0.1%, p53 reactivation 0.6% and Integrin act MD -10.3%.
CCOC(=O)c1ccccc1NC(=O)c1cnc(N2CCOCC2)c2ccccc12 was read as ClpP mod 31.6µM*.
C(=C\c1ccnc2ccccc12)/c1ccc2c(c1)OCO2 was read as ClpP mod -19.6%.
`COc1ccc(CC(=O)N(Cc2ccccc2)c2ccc(C)cc2)cc1S(=O)(=O)N1CCOCC1` gave Mm-Cpn inhibitor -2.5%, Eya2 phos inh 14.1%, ClpP mod 25.1µM*, USP2a inh -1.2%, p53 reactivation -1.4% and Integrin act MD -2.3%.
Screening O=C(OCC(=O)N1CCc2ccccc21)c1ccc[nH]c1=O returned Mm-Cpn inhibitor -0.6%, Eya2 phos inh -2.0%, ClpP mod 28.2µM*, USP2a inh -0.3%, p53 reactivation -2.3% and Integrin act MD -2.5%.
Screening CCn1ncc(C2C(C(=O)Nc3ccc(C)cn3)=C(C)NC3=C2C(=O)CCC3)c1C (centres undefined) returned Mm-Cpn inhibitor -1.8%, Eya2 phos inh 0.8%, ClpP mod 1.9%, USP2a inh 0.4%, p53 reactivation 5.8% and Integrin act MD 2.6%.
C#CCOc1ccc(/C=C2\SC(=S)N(Cc3cccnc3)C2=O)cc1 was read as Mm-Cpn inhibitor -2.8%, Eya2 phos inh 1.4%, ClpP mod 3.0%, USP2a inh 1.0%, p53 reactivation 35.5µM* and Integrin act MD -35.6%.
For COc1cc2c(NC3CCN(C)CC3)nc(N3CCCN(C)CC3)nc2cc1OCC1CCNCC1 the results were ClpP mod 4.6%.
CC(C)Cn1cc(C(=O)NCCCOC(C)C)c2c3ccccc3n(C)c2c1=O was read as Mm-Cpn inhibitor 1.5%, Eya2 phos inh 4.5%, ClpP mod 28.2µM*, USP2a inh 1.6%, p53 reactivation -4.8% and Integrin act MD 8.3%.

Assay outcomes: PubChem, National Center for Advancing Translational Sciences (NCATS)
